The source of these data is PubChem BioAssay (NCI).

Structures are written as SMILES. Values joined by “and” are separate entries in the source; they are usually repeats but may differ in a detail not shown here. Equal values may be shown once. Compounds without any hit were thinned out: in the full panel of roughly 83,000, 20% have a hit.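 How to read the values: 0–100, growth inhibition (40 = 60% inhibited); 0, no net growth; -100 to 0, cell death (-40 = 40% of starting cells died; -100 = all dead).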 More than one record can exist for a structure, and the calls need not agree. Active and inactive are the calls of the source. Rule for the calls: active = growth percent below 10; inactive = the rest.

Some test systems named below: NCI-H23 lung; NCI-H522 lung; MDA-MB-231 breast; M14 melanoma; SK-MEL-5 melanoma; UACC-62 melanoma; LOX IMVI melanoma; CCRF-CEM leukemia; MOLT-4 leukemia; SR leukemia; OVCAR-8 ovarian; OVCAR-5 ovarian; OVCAR-4 ovarian; IGROV1 ovarian; HS 578T breast; NCI/ADR-RES ovarian; T-47D breast; MCF7 breast; HCT-116 colon; KM12 colon.
Holding throughout (experiment): NCI-60 one-dose screen, 48 h (100 = growth as untreated, 0 = no growth, -100 = all killed)
Settings in all cases: 10 µM

On to `COc1cc(C)c(-c2ccc(OC)c(=O)cc2C)c(OC)c1OC`, for which the growth in the assay with NCI-H23 lung is 22.3% (inactive) and 106% (inactive); in the assay with NCI-H522 lung, -11.4% (active) and 98.2% (inactive); in the assay with MDA-MB-231 breast, 18.3% (inactive) and 99.8% (inactive); with M14 melanoma, 4.63% (active) and 101% (inactive); with SK-MEL-5 melanoma, 21.7% (inactive) and 99.7% (inactive); in the assay on UACC-62 melanoma it was 30.8% (inactive) and 86.1% (inactive). For the same molecule, the growth with LOX IMVI melanoma was 18% (inactive) and 106% (inactive); in the assay on CCRF-CEM leukemia, 10.1% (inactive) and 96.8% (inactive); with MOLT-4 leukemia, 12.3% (inactive) and 102% (inactive); in the assay on SR leukemia, 9.85% (active) and 89.4% (inactive); in the assay with OVCAR-8 ovarian it was 5.3% (active) and 100% (inactive); in the assay with OVCAR-5 ovarian, 24.6% (inactive) and 98.9% (inactive). Besides, the growth was 70.9% (inactive) and 96.9% (inactive) with OVCAR-4 ovarian; 27.2% (inactive) and 103% (inactive) in the assay on IGROV1 ovarian; 1.63% (active) and 109% (inactive) in the assay on HS 578T breast; -11.5% (active) and 107% (inactive) in the assay with NCI/ADR-RES ovarian; 61% (inactive) and 137% (inactive) in the assay with T-47D breast; 14.8% (inactive) and 91.5% (inactive) with MCF7 breast. Further, the growth in the assay on HCT-116 colon is 11.9% (inactive) and 102% (inactive); in the assay on KM12 colon, 6.94% (active) and 109% (inactive).

With `O=C(CCCc1ccc(N(CCCl)CCCl)cc1)OCc1ccccc1`, the growth was 89.3% (inactive) in the assay with NCI-H23 lung; 84.3% (inactive) with NCI-H522 lung; 103% (inactive) with MDA-MB-231 breast; 95.1% (inactive) in the assay on M14 melanoma; 93.7% (inactive) in the assay on SK-MEL-5 melanoma; 77.8% (inactive) in the assay on UACC-62 melanoma. For the same molecule, the growth in the assay on LOX IMVI melanoma was 77.2% (inactive); in the assay with CCRF-CEM leukemia it was 82.1% (inactive); in the assay with MOLT-4 leukemia, 76.7% (inactive); with SR leukemia, 42.2% (inactive); in the assay with OVCAR-8 ovarian it was 89.7% (inactive); in the assay with OVCAR-5 ovarian, 117% (inactive). For the same molecule, the growth was 105% (inactive) in the assay with OVCAR-4 ovarian; 87.8% (inactive) in the assay on IGROV1 ovarian; 114% (inactive) in the assay on HS 578T breast; 93.9% (inactive) in the assay on NCI/ADR-RES ovarian; 75.6% (inactive) in the assay with T-47D breast; 81.8% (inactive) with MCF7 breast. Also, the growth with HCT-116 colon is 92.7% (inactive); in the assay with KM12 colon, 99.7% (inactive).

As to `N#Cc1nc(-c2ccccc2)oc1N1CCC(S(=O)(=O)F)CC1`, the growth in the assay with NCI-H23 lung is 99.2% (inactive); in the assay on NCI-H522 lung, 93.9% (inactive); with MDA-MB-231 breast, 98.7% (inactive); with M14 melanoma, 106% (inactive); in the assay with SK-MEL-5 melanoma, 96.3% (inactive); in the assay with UACC-62 melanoma it was 98.1% (inactive). The growth in the assay with LOX IMVI melanoma was 104% (inactive); with CCRF-CEM leukemia it was 100% (inactive); in the assay on MOLT-4 leukemia, 94.3% (inactive); in the assay on SR leukemia it was 83.4% (inactive); in the assay with OVCAR-8 ovarian, 94.3% (inactive); with OVCAR-5 ovarian it was 104% (inactive). Moreover, the growth in the assay with OVCAR-4 ovarian was 101% (inactive); in the assay with IGROV1 ovarian, 103% (inactive); in the assay on HS 578T breast, 98.5% (inactive); in the assay with NCI/ADR-RES ovarian, 104% (inactive); in the assay on T-47D breast, 106% (inactive); in the assay with MCF7 breast, 98.2% (inactive). The growth is 101% (inactive) in the assay on HCT-116 colon and 97.1% (inactive) in the assay with KM12 colon.

Take `C/C=C\C(=O)O[C@@H]1CC2O[C@@H]3C=C(C)C(=O)C[C@]3(C)[C@]1(C)[C@]21CO1`: the growth is -21.3% (active) in the assay on NCI-H23 lung; -18.4% (active) in the assay on NCI-H522 lung; -21.1% (active) with MDA-MB-231 breast; -78.6% (active) with M14 melanoma; -57% (active) with SK-MEL-5 melanoma; -27.2% (active) in the assay on UACC-62 melanoma. For the same molecule, the growth was -56.3% (active) with LOX IMVI melanoma; -12.8% (active) in the assay on CCRF-CEM leukemia; -26.4% (active) in the assay on MOLT-4 leukemia; -13.1% (active) in the assay with SR leukemia; 0.288% (active) with OVCAR-8 ovarian; -3.51% (active) in the assay with OVCAR-5 ovarian. For the same molecule, the growth in the assay with OVCAR-4 ovarian was -12.2% (active); in the assay with IGROV1 ovarian, 1.08% (active); in the assay on HS 578T breast it was -2.98% (active); in the assay on NCI/ADR-RES ovarian it was -3.97% (active); with T-47D breast, -24% (active); in the assay on MCF7 breast it was 0.933% (active). Besides, the figures for the growth in the assay with HCT-116 colon and in the assay on KM12 colon were -29.4% (active) and 3.28% (active), respectively.

As for `CC(=O)O[C@@H]1C[C@H]2O[C@@H]3C=C(C)CC[C@]3(C)[C@]1(C)[C@]21CO1`, the growth was 7.96% (active) in the assay with NCI-H23 lung; 2.05% (active) in the assay on NCI-H522 lung; 4.27% (active) with MDA-MB-231 breast; -45.9% (active) with M14 melanoma; -50.9% (active) in the assay on SK-MEL-5 melanoma; 2.75% (active) in the assay on UACC-62 melanoma. Besides, the growth with LOX IMVI melanoma is -41.5% (active); in the assay on CCRF-CEM leukemia, -3.18% (active); in the assay on MOLT-4 leukemia it was -9.55% (active); with SR leukemia it was 0.874% (active); in the assay with OVCAR-8 ovarian it was 8.44% (active); with OVCAR-5 ovarian it was 84.3% (inactive). For the same molecule, the growth in the assay on OVCAR-4 ovarian is -1.86% (active); in the assay on IGROV1 ovarian, 22.8% (inactive); with HS 578T breast, 22.7% (inactive); in the assay on NCI/ADR-RES ovarian it was 14.6% (inactive); with T-47D breast it was -2.72% (active); with MCF7 breast it was 3.89% (active). Moreover, the figures for the growth in the assay with HCT-116 colon and with KM12 colon were 0.731% (active) and 27.4% (inactive), respectively.

For `COc1cc2c(O[C@@H]3OC[C@H](O)[C@H](O)[C@H]3O)c3c(c(-c4ccc5c(c4)OCO5)c2cc1OC)C(=O)OC3`, the growth was 72.8% (inactive) with NCI-H23 lung; 13.5% (inactive) in the assay on NCI-H522 lung; 22.9% (inactive) in the assay with MDA-MB-231 breast; 31.3% (inactive) in the assay with M14 melanoma; -93.4% (active) with SK-MEL-5 melanoma; 20.8% (inactive) in the assay with UACC-62 melanoma. Further, the growth is -57.7% (active) in the assay on LOX IMVI melanoma; 46.6% (inactive) in the assay with CCRF-CEM leukemia; 110% (inactive) with MOLT-4 leukemia; 14.5% (inactive) with SR leukemia; 22% (inactive) in the assay on OVCAR-8 ovarian; 39.4% (inactive) with OVCAR-5 ovarian. Besides, the growth was 74% (inactive) with OVCAR-4 ovarian; 53% (inactive) in the assay with IGROV1 ovarian; 91.1% (inactive) in the assay with HS 578T breast; 90.1% (inactive) in the assay on NCI/ADR-RES ovarian; 18.2% (inactive) in the assay on T-47D breast; 71.2% (inactive) with MCF7 breast. The growth in the assay with HCT-116 colon is 29.1% (inactive); in the assay on KM12 colon, 71.6% (inactive).
